This passage reports growth inhibition results from PubChem BioAssay (NCI).

SMILES strings stand for the structures. About 79,000 compounds went through this panel and 15% of them were active in at least one assay; those are over-represented in the sample as a whole. Values without a mark were called inactive. Active and inactive are the calls of the source. No stated cut-off is given here; in the data, active means growth inhibition above about 70%; inactive means the rest.

Assay [1] is described as follows: NCI Yeast Anticancer Drug Screen. Data for the rad50 strain (AID 155).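 Further: 0% = growth of vehicle-only cultures of the same strain.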 Particulars: S. cerevisiae rad50 strain growth inhibition; at 50.0 µM; active compounds read high. The essentials:
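A DNA repair-deficient yeast mutant serves as the test organism; compound-induced growth inhibition is calculated against vehicle-treated cells.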

Assay [2] can be described thus: NCI Yeast Anticancer Drug Screen. Data for the mec2-1 strain (AID 157). Particulars: S. cerevisiae mec2-1 strain, at 50.0 µM, active compounds read high. The essentials:
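Mutant yeast (mec2-1) grown with compound; growth inhibition relative to vehicle control reported.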

Assay [3] in a line: NCI Yeast Anticancer Drug Screen. Data for the sgs1 mgt1 strain (AID 161).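 Further: 0% = growth of cultures given vehicle only.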 The conditions noted are these: S. cerevisiae sgs1 mgt1 strain, at 50.0 µM, active compounds read high. The essentials:
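Yeast cells carrying a defined DNA-repair defect were exposed to test compounds. Growth inhibition was measured relative to vehicle-treated controls.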

Assay [4] in a line: NCI Yeast Anticancer Drug Screen. Data for the cln2 rad14 strain (AID 165).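 Further: 0% = growth equal to vehicle treated cultures.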 Particulars: S. cerevisiae cln2 rad14 strain, at 50.0 µM, active compounds read high. The essentials:
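Readout is yeast growth inhibition versus vehicle-treated controls, using a strain with cln2 and rad14 alterations exposed to compound.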

The nature of assay [5]: NCI Yeast Anticancer Drug Screen. Data for the bub3 strain (AID 167). Particulars: S. cerevisiae bub3 mutant strain, at 50.0 µM, active compounds read high. In outline:
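Inhibition values come from growth of compound-treated mutant yeast normalised to vehicle-treated controls.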

The nature of assay [6]: NCI Yeast Anticancer Drug Screen. Data for the mlh1 rad18 strain (AID 175). The conditions noted are these: S. cerevisiae mlh1 rad18 strain growth inhibition; at 50.0 µM; active compounds read high. The essentials:
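Genetically defined yeast (DNA repair-deficient) exposed to compounds; growth inhibition determined relative to vehicle.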

As for `Cc1ccc2ccccc2c1CSc1nc(N)nc2c1ncn2CC(C)C`, the growth inhibition is 37% in assay [1]; 23.6% in assay [2]; 30.7% in assay [3]; 25.6% in assay [4]; 12.9% in assay [5]; 46.5% in assay [6].

Consider `CC(C)(S)CNCCSC(=O)c1ccccc1`, for which the growth inhibition in assay [1] was 2.8%; in assay [2] it was -0.2%; in assay [3], 23.1%; in assay [4] it was -16.1%; in assay [5] it was 63.5%; in assay [6] it was 30.1%.

For the compound `CC(=O)NCCc1ccc(Cl)c(Cl)c1`, the growth inhibition was 13.6% in assay [1]; -4.25% in assay [2]; -5.95% in assay [3]; -0.6% in assay [4]; 3.35% in assay [5]; -3.3% in assay [6].

With `O=S1(=O)CC=CC1`, the growth inhibition in assay [1] was -10.2%; in assay [2], 3.45%; in assay [3] it was -7.95%; in assay [4] it was 13.2%; in assay [5], 11.9%; in assay [6], 3.15%.

Regarding `N/C(CC/C(N)=N\O)=N\O`, the growth inhibition is -1.95% in assay [1]; -15.8% in assay [2]; -11.2% in assay [3]; -4.9% in assay [4]; 1.1% in assay [5]; -1.7% in assay [6].

As to `COc1ccc(/C=C/C(=O)c2ccc(Cl)s2)cc1`, the growth inhibition in assay [1] is -18.2%; in assay [2], -4.75%; in assay [3], -5.8%; in assay [4], -34.3%; in assay [5] it was 20.4%; in assay [6], -4.5%.

In the case of `COc1ccccc1Nc1nc(N)nc(N)c1N`, the growth inhibition in assay [1] was 0.85%; in assay [2], -3.65%; in assay [3], 5%; in assay [4], -3.75%; in assay [5], -4.9%; in assay [6] it was 11.2%.

Turning to `OCCN(CCO)c1cc(/C=C/c2c3ccccc3cc3ccccc23)nc2ccccc12`, the growth inhibition in assay [1] was 94.2% (active); in assay [2], 95.9% (active); in assay [3], 96.1% (active); in assay [4], 94.8% (active); in assay [5] it was 96.5% (active); in assay [6], 95.7% (active).

For `CCC(=O)OCCCCCCOC(=O)CC`, the growth inhibition in assay [1] was 18.3%; in assay [2] it was 6%; in assay [3] it was 12.5%; in assay [4], -15%; in assay [5], 19.9%; in assay [6], -5.9%.

In the case of `CCOC(=O)/C(=C/c1cn(C(C)=O)c2ccccc12)P(C)(=O)OCC` (centres undefined), the growth inhibition is 33.2% in assay [1]; 52.5% in assay [2]; 55.5% in assay [3]; 40% in assay [4]; 53.5% in assay [5]; 22.2% in assay [6].

Take `CCCCC(=O)Nc1ccc(S(=O)(=O)O)c(N=NC2C(=O)N(c3ccccc3)N=C2C)c1` (centres undefined): the growth inhibition was 27.1% in assay [1]; -10.6% in assay [2]; 5.6% in assay [3]; -13% in assay [4]; -3% in assay [5]; 15% in assay [6].

For `O/N=C(/c1ccccc1)C1CCCCC1`, the growth inhibition in assay [1] was 20.7%; in assay [2], -1.05%; in assay [3], 13%; in assay [4], -0.15%; in assay [5] it was -8.5%; in assay [6], 10.3%.

As for `CN(C)CCCC[N+](C)(C)Cc1ccc(C[N+](C)(C)CCCC[N+](C)(C)Cc2ccc(CCl)cc2)cc1`, the growth inhibition in assay [1] is -9.7%; in assay [2], -15%; in assay [3], -7.2%; in assay [4], -0.95%; in assay [5], -1.9%; in assay [6], -3.55%.

With `Cc1ccc(O)c(C2C=CCC2)c1` (centres undefined), the growth inhibition in assay [1] is 8.6%; in assay [2], -7.25%; in assay [3], 22.8%; in assay [4] it was 7.5%; in assay [5], -1.35%; in assay [6] it was 4.2%.

Consider `CC(N)C(=O)NC(C(=O)NC1C(O)OC(CO)C(O)C1O)C(C)C` (centres undefined), for which the growth inhibition is 6.1% in assay [1]; -17.2% in assay [2]; -17.4% in assay [3]; 7.95% in assay [4]; 7.1% in assay [5]; -5.75% in assay [6].

On to `O=C1c2ccccc2OCC1/C=N/O` (centres undefined), for which the growth inhibition in assay [1] is 1.9%; in assay [2] it was -24.1%; in assay [3], -26.4%; in assay [4] it was 32.2%; in assay [5] it was -34.1%; in assay [6], -10.8%.

With `CCCC(=O)OCCCCC1CCCO1` (centres undefined), the growth inhibition in assay [1] was 13.2%; in assay [2], 3.6%; in assay [3], 8.75%; in assay [4], 14%; in assay [5], 5.45%; in assay [6] it was 11.6%.

`O=C(Nc1ccc(Cl)cc1)OCCN(CCOC(=O)Nc1ccc(Cl)cc1)C(=O)Nc1ccc(Cl)cc1`: the growth inhibition was 19.3% in assay [1]; -19.1% in assay [2]; 1.65% in assay [3]; -3.25% in assay [4]; -7.8% in assay [5]; 9.15% in assay [6].

`Cc1cccc(-c2cc3cccnc3nc2NN=O)c1C`: the growth inhibition is 64.8% in assay [1]; 68% in assay [2]; 75.7% (active) in assay [3]; 39.3% in assay [4]; 67.1% in assay [5]; 76.5% (active) in assay [6].

For `COc1ccc(C2OC3=C(Nc4ccc(Cl)cc4N3)C2=O)cc1` (centres undefined), the growth inhibition is -1.9% in assay [1]; 0.3% in assay [2]; 6.65% in assay [3]; 9.4% in assay [4]; -9.3% in assay [5]; 14.9% in assay [6].

Turning to `O=C1NC2(CCCCC2)N=C2C(Cl)CCCC12Cl` (centres undefined), the growth inhibition in assay [1] was -22.1%; in assay [2], -24.5%; in assay [3] it was -0.7%; in assay [4], 21%; in assay [5], -1.85%; in assay [6], -8.8%.

On to `[O-]c1c(Cl)c(Cl)c(O[P+](c2ccccc2)(c2ccccc2)c2ccccc2)c(Cl)c1Cl`, for which the growth inhibition in assay [1] was 99.2% (active); in assay [2] it was 99.4% (active); in assay [3], 99.5% (active); in assay [4], 97.9% (active); in assay [5] it was 99% (active); in assay [6], 99.2% (active).

Turning to `CC(C)CCCCC(C)(C)OC(=O)NC(N)=O`, the growth inhibition in assay [1] was 7.25%; in assay [2], 2%; in assay [3], 12.2%; in assay [4], 17.1%; in assay [5], -17.6%; in assay [6] it was 9.85%.

For `O=C(OCc1ccccc1)N1CCCCC1`, the growth inhibition is 7.9% in assay [1]; -2.65% in assay [2]; 5.45% in assay [3]; -13.2% in assay [4]; 22.2% in assay [5]; -1% in assay [6].

In the case of `CCO/N=C(/N)c1ncn(Cc2ccccc2)c1NCC(OCC)OCC`, the growth inhibition was -26.4% in assay [1]; 1.15% in assay [2]; -4.2% in assay [3]; 22.2% in assay [4]; -1% in assay [5]; -16.9% in assay [6].

Regarding `CCc1c(C)nc2cc(-c3cc(C)n4c(=O)c(CC)c(C)nc4c3)cc(C)n2c1=O`, the growth inhibition in assay [1] is 1.6%; in assay [2], 9.95%; in assay [3], -12.7%; in assay [4], 1.2%; in assay [5], 3.2%; in assay [6] it was 3.95%.

Take `NC(=O)NNC(=O)Cc1ccccc1`: the growth inhibition in assay [1] is 1.35%; in assay [2], -0.25%; in assay [3], -1.95%; in assay [4] it was 0.55%; in assay [5], -0.95%; in assay [6] it was -3.45%.

In the case of `C/C(=N/Nc1ccc([N+](=O)[O-])cc1[N+](=O)[O-])C(C)(C)C`, the growth inhibition in assay [1] was -3.05%; in assay [2], -13.2%; in assay [3], 0.35%; in assay [4], 3.15%; in assay [5], -8.75%; in assay [6] it was -13.2%.

As for `CC(=O)N1C(=O)C(C)(C2=CC(=O)c3ccccc3C2=O)c2ccc(Br)cc21` (centres undefined), the growth inhibition in assay [1] was 76.8% (active); in assay [2] it was 77% (active); in assay [3], 73.7% (active); in assay [4], 71.8% (active); in assay [5], 87% (active); in assay [6], 67.2%.

As for `NC(=O)CCCc1ccc2oc3ccccc3c2c1`, the growth inhibition in assay [1] was 13.4%; in assay [2] it was -4.05%; in assay [3], 9.05%; in assay [4] it was 6.55%; in assay [5] it was 22.8%; in assay [6], 35.4%.

Consider `O=C(Nc1ccccc1)OCc1cnc2ccccc2c1`, for which the growth inhibition is 6.05% in assay [1]; -22.6% in assay [2]; 9.2% in assay [3]; -9.4% in assay [4]; 3.05% in assay [5]; -2.8% in assay [6].

Consider `O=C(N/N=C/c1ccc(Cl)cc1Cl)c1ccccc1`, for which the growth inhibition in assay [1] was -13.8%; in assay [2], -1.65%; in assay [3], -2.95%; in assay [4], -5.1%; in assay [5] it was -8.65%; in assay [6], -3.9%.

With `C#CCSC(=N)N`, the growth inhibition in assay [1] was 5.4%; in assay [2], -6.9%; in assay [3], 8.9%; in assay [4], 5.2%; in assay [5], 8.8%; in assay [6], 5.75%.

For `NC(=O)C12CC3CC(CC(Br)(C3)C1)C2`, the growth inhibition is -7.9% in assay [1]; -6.85% in assay [2]; -8.25% in assay [3]; 16.2% in assay [4]; 2.5% in assay [5]; -7.1% in assay [6].

Regarding `O=C(c1ccc(Cl)cc1)c1nnc(Cl)s1`, the growth inhibition in assay [1] was -4.7%; in assay [2], 2.2%; in assay [3] it was -6.7%; in assay [4] it was -10.8%; in assay [5] it was 24.8%; in assay [6] it was 2.3%.

`CC(=O)OCC(OC(C)=O)C(OC(C)=O)C(OC(C)=O)c1cnn(-c2ccccc2)n1` (centres undefined): the growth inhibition in assay [1] was 4.05%; in assay [2] it was 12.7%; in assay [3] it was -20%; in assay [4], -22.8%; in assay [5], 5.6%; in assay [6], 6%.

Consider `CCN(C(=O)/C=C/c1ccccc1)C1CCCCC1`, for which the growth inhibition in assay [1] is 17.2%; in assay [2], 27.9%; in assay [3] it was 53.2%; in assay [4] it was 47.2%; in assay [5], 35.5%; in assay [6], 48.5%.

Turning to `CN(C)CCCNC(=O)c1cc(NC(=O)c2cc(NC(=O)c3cc(NC(=O)CCCn4ccc(CO)c4CO)cn3C)cn2C)cn1C`, the growth inhibition is 6.6% in assay [1]; -8.6% in assay [2]; -5.35% in assay [3]; 31.6% in assay [4]; 4.8% in assay [5]; 8.35% in assay [6].

For `COc1ccc(/C(C#N)=C/c2ccc(N(C)CCC#N)cc2)cc1`, the growth inhibition in assay [1] was 28.2%; in assay [2], -24.1%; in assay [3], 24.2%; in assay [4] it was -8.75%; in assay [5], 15.2%; in assay [6], 24.5%.
